# Sampled rows, rich in hits. Any-hit rate of the full collection: about 10%.
# GPT2 inh: inhibitors of human GPT2 alanine aminotransferase | Recombinant GPT2, coupled pyruvate oxidase/HRP Amplex Red fluorescence | 0.25% of 100,000 active | AID 1671188 | Potency, µM (top dose mostly 57.7 µM), inactives show at the top dose activity change, negative = inhibition, usual class: inhibitors | Q8TD30; also: nearly all actives have a fitted effect of over 60% in size
#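 Inhibition is scored from Amplex Red fluorescence generated when pyruvate oxidase and HRP act on pyruvate released by GPT2. Reactions contain 10ng/uL enzyme, 250uM a-KG and 2mM L-alanine and run 30 min at room temperature.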
# FLuc inh: blocks purified firefly luciferase enzyme activity. P08659. purified P. pyralis luciferase, luminescence, biochemical. Potency, µM (top dose mostly 115 µM), most hits filed as inhibitors. 2.5% of 76,000 active; also: nearly all actives have a fitted effect of over 65% in size
# Target sequence (P08659 whole entry, looked up): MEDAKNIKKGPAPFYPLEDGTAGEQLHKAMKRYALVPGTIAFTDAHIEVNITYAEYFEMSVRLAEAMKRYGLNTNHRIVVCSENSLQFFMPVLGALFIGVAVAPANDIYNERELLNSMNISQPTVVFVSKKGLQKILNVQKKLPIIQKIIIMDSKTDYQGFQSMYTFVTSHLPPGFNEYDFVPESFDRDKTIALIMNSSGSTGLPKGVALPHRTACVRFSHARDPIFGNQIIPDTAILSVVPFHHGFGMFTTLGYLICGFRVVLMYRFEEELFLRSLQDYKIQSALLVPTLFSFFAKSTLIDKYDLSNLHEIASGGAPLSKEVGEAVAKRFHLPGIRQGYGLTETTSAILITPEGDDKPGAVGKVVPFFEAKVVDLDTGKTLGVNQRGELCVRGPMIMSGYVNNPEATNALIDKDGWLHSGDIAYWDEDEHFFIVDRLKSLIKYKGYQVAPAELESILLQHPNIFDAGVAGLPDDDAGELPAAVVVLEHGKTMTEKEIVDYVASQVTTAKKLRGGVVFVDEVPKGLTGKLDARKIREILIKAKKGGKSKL
#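 Luminescence read by CCD imager after adding enzyme (10nM final) to wells holding compound, titrated in qHTS. Substrates 10uM each D-luciferin and ATP; buffer 50mM Tris acetate pH 7.5, 10mM Mg acetate, Tween-20, BSA.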
# NIH3T3 tox: cytotoxic compounds in NIH 3T3 cells | AID 1345082 | 4.3% of 94,000 active | NIH 3T3 viability, CellTiter-Glo ATP luminescence, 48-72 h | Potency, µM (doses to about 96.7 µM), inactives show at the highest dose activity change, negative = cytotoxicity, hits mostly inhibitors; also: nearly all actives have a fitted effect of over 55% in size
#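 Viability of NIH 3T3 cells after 48 or 72 hr compound treatment at 37 °C was assessed by CellTiter-Glo, with luminescence imaged following a 10 min room-temperature step.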
# HEK cytotox: HEK 293 cell cytotoxicity. HEK 293 viability, ATP luminescence (CellTiter-Glo), 48-72 h. Potency, µM (series often up to 115 µM), without a hit: at the highest dose activity change, negative = cytotoxicity, most hits filed as inhibitors. 6.6% of 94,000 active; also: nearly all actives have a fitted effect of over 60% in size
#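 ATP-coupled CellTiter-Glo luminescence served as viability read-out, recorded 10 min after reagent addition at room temperature. HEK 293 cells, 250 cells/well, had been incubated with pintool-transferred compound for 48 or 72 hr at 37 degree Celsius.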
# NPR1 antag: blocks ANP-stimulated signaling of human Npr1 receptor; HEK293 hNpr1 GloSensor cGMP, ANP-stimulated luminescence; AID 1347048; 1.6% of 76,000 active; Potency, µM (top dose mostly 46.3 µM), for inactives: top-dose activity change, negative = inhibition, usual class: inhibitors; P16066; calls by dose curve; also: nearly all actives have a fitted effect of over 60% in size
#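 Compound pre-incubated 30 min at room temperature on GloSensor-loaded HEK293 cells stably carrying hNpr1 and the pGS-40F cGMP biosensor. Stimulation uses hNppA at 0.1 nM final; luminescence is taken at baseline and 20 min post-agonist.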
# An asterisk follows results filed as active; i = inactive; ? = inconclusive; . = no result given; [ ] = dose if it differs, or a comment. Unless noted, calls follow the shape of the dose curve; as a rule, active = well fitted curve in the direction sought with a large enough effect; inconclusive = small, poorly fitted or top-dose-only effect, or another doubt; inactive = no such curve, though single readings can be large; an effect the other way counts as inactive or inconclusive. % is scaled to controls: 0 for no effect and ±100 for the full control effect; potency is read from the fitted curve at half-maximal effect.
SMILES,GPT2 inh,FLuc inh,NIH3T3 tox,HEK cytotox,NPR1 antag
O=C(NC1CCCN(c2cc(-c3ccc(Cl)cc3)[nH]n2)C1)c1ccccn1 (stereo not drawn),-6%,40µM*,?,45µM*,-2%
CC(=O)Nc1ccc(CN(C)Cc2ccccc2C(F)(F)F)cc1,i,i,?,89µM*,-4%[70.6 µM]
COc1ccc(CC(=O)N2CCC3(CC2)CN([S+](=O)([O-])c2ccccc2)CCO3)cc1,-19%,.,-19%,-25%,.
O=[S+]1([O-])NCC2(CCCN(Cc3ccc(Cl)cc3)C2)Oc2ncccc21 (stereo not drawn),i,.,?,89µM*,.
CN(CCn1cc(-c2nccn2C)nn1)S(C)(=O)=O,i,i,-8%,-18%,2%
CCNC(=O)N1CC(n2cc(C(=O)NCCCOC)nn2)C1,i,.,-9%,i,.
O=C(c1ccccc1Cl)N1CCCC(c2nn(-c3cccc(Cl)c3)c(=O)[nH]2)C1 (stereo not drawn),4%,i,35µM*,35µM*,14%
CCOc1ccccc1NC(=O)N1CCCC(c2noc(COc3ccccc3)n2)C1 (stereo not drawn),i,i,?,?,-14%
COc1ccc(-c2noc([C@@H]3C[C@H](NS(=O)(=O)c4ccc(F)cc4)CN3C)n2)cc1,0%[88.5 µM],18µM*,?,?,-23%[70.6 µM]
CCCc1nc(C(=O)N(C)CCCc2cnn(C)c2)cs1,-5%,i,5%,-8%,3%
NC(=O)c1cccc(-c2cc(-c3ccncc3)c3cncn3c2)c1,-16%[88.5 µM],i,35µM*,?,2%[70.6 µM]
CCc1ccc(CNC(=O)[C@H]2CCC[C@H]2NC(=O)c2ccc(OC)cc2)cc1,0%,i,0%,i,3%
Cn1cc(CN2CCN(c3cnccn3)CC2)c(-c2ccc(C3CCCCC3)cc2)n1,-18%,22µM*,79µM*,25µM*,6%
COC(=O)[C@@H]1Cc2ncn(Cc3ccc(OC)cc3)c2CN1Cc1ccc(F)cc1,-24%[88.5 µM],i,?,63µM*,?
CC(C)CNC(=O)CC(c1cccc([N+](=O)[O-])c1)c1c[nH]c2ccccc12 (stereo not drawn),i,i,?,79µM*,-16%
COCC(=O)N1CC(N2C(=O)c3c(c(C)nn3-c3ccccc3)C2C(C)C)C1 (stereo not drawn),.,.,-26%,-7%,.
O=C(N[C@H]1CCN2C(=O)c3cc(-c4ccc(F)cc4F)ccc3NC(=O)[C@H]12)c1cccc(F)c1,3%,?,?,?,-12%
CN1CCN(Cc2cnn(-c3cccc(Cl)c3)c2)CC1CCO (stereo not drawn),1%,i,?,-26%,-2%
O=C1NC(=NC2CCCC2)C2(CCN(Cc3cccnc3)C2)N1c1cc(F)cc(F)c1 (stereo not drawn),-6%,.,32µM*,i,.
CCc1nc2c(c(-c3ccc(Cl)cc3)n1)CN(C(=O)CCl)CC2,i,i,22µM*,?,-16%
Cc1cc(C)cc(C(=O)NC2CCN(c3cc(-c4ccc(F)cc4)[nH]n3)C2)c1 (stereo not drawn),-21%,i,45µM*,?,-11%
O=C(NCc1ccc(F)c(F)c1)c1ccc2nnc(-c3cc(C(F)(F)F)cc(C(F)(F)F)c3)n2c1,0%,.,?,?,.
O=C(C1CCN(c2nc(-c3ccccc3)nc3c2CCC3)CC1)N1CCCNCC1,i,i,?,?,5%
O=C(c1ccc(F)cc1)N1CCc2nc(C3CC3)nc(-c3ccc(O)cc3)c2C1,2%,.,?,?,.
COc1ccc(Nc2ccnc(N3CCC(N[S+](=O)([O-])c4c(C)noc4C)CC3)n2)cc1,-2%,.,40µM*,45µM*,.
SMILES,GPT2 inh,FLuc inh,NIH3T3 tox,HEK cytotox,NPR1 antag
COc1cccc(NC(=O)O[C@@H]2CO[C@H]3[C@@H]2OC[C@@H]3Nc2nccc(-c3cccc(F)c3)n2)c1,0%,i,?,45µM*,-16%
CCC(C)Oc1ccc(CNC(=O)c2cn(CCN)nn2)cc1 (stereo not drawn),4%,i,?,32µM*,3%
CCc1cccc(NC(=O)c2ccc3c(c2)N(C)C2CCCN2C3=O)c1 (stereo not drawn),i,25µM*,?,?,0%
COc1ccc(Cl)cc1C(=O)N1CCC(Cc2nc(-c3cnccn3)no2)CC1,4%,i,?,-14%,-2%
CCCCN(C)C(=O)c1csc(N2CCN(c3ccccc3)CC2)n1,i,i,?,35µM*,?
CC(C)Oc1ccc(CN2CCC(CO)(Cc3ccccc3Cl)CC2)cc1CO,i,i,25µM*,?,0%
CCCCCNC(=O)c1noc(-c2ccccc2F)n1,-31%,?,?,?,-9%
COC(=O)N1CCN(c2nccc(Nc3ccccc3Cl)n2)CC1,-13%,.,?,?,.
O=C(c1ccc(Br)o1)N1CCCN(c2cc(-c3ccc(Cl)cc3)[nH]n2)CC1,-22%,i,40µM*,?,?
Cc1ccc(C)c(NC(=O)N2c3ccccc3CC2c2nc(C3CC3)no2)c1 (stereo not drawn),-8%,i,?,-22%,-9%
Clc1ccc(-c2nnc([C@H]3CCN(Cc4c[nH]c5ccccc45)C3)o2)cc1,1%[88.5 µM],i,112µM*,?,-28%[70.6 µM]
COc1ccccc1CCC(=O)N1CCC(Cc2nc(-c3ccccc3)no2)CC1,?,i,?,?,?
COc1ncc(-c2ccc3ncn(-c4ccc(F)cc4F)c(=O)c3n2)cn1,1%[88.5 µM],i,?,89µM*,-2%[70.6 µM]
Cc1ccc([S+](=O)([O-])NC2CCN(Cc3cccc(-c4cccs4)c3)CC2)cc1,-11%,.,11µM*,?,.
O=C(NCC1CN(C(=O)Cc2ccc(OC(F)(F)F)cc2)CC12CN(c1ccccc1)C2)Nc1ccccc1 (stereo not drawn),i,i,28µM*,?,-8%
O=C1NCCN2CC3(CCN(C(=O)CC4CCCCC4)CC3)CC12 (stereo not drawn),i,i,i,-9%,1%
COCCNC(=O)c1ccc(CC2CCN(C(=O)CCc3ccc(OC)cc3)CC2)cc1,i,i,-29%,?,-17%
COCC(=O)NC1CCC12CCN(S(=O)(=O)c1ccc3c(c1)OCCO3)CC2 (stereo not drawn),1%,.,-15%,-6%,.
Cc1ccc(S(=O)(=O)Nc2nc3c(s2)C[C@]2(C)CC[C@@H]4[C@H](OC(=O)[C@H]4C)[C@H]2[C@@H]3C)cc1,-2%,?,-23%,-21%,-2%
O=C([C@H]1CCCN1C(=O)C1CC1)N1CCC(N2CCOC2=O)CC1,4%,.,-2%,i,.
CC(C)CNc1ccc2c(n1)C(C)(C(=O)NCc1ccco1)CN(Cc1ccccc1)C2 (stereo not drawn),2%[88.5 µM],i,40µM*,50µM*,-17%[70.6 µM]
